Laboratory results as given in PubChem BioAssay (NCATS).
Where “and” joins values, the source holds several entries; their conditions need not be identical. Equal entries are not always repeated. Results filed as inconclusive are left out. The source holds several records for some structures; these can differ, active in one and inactive in another. Calls of active or inactive are those of the source. Unless noted, calls come from the whole dose curve; as a rule, active = well fitted curve in the direction sought with a large enough effect; inconclusive = small, poorly fitted or top-dose-only effect, or another doubt; inactive = no such curve, though single readings can be large; an effect the other way counts as inactive or inconclusive.

Assays:
[1] = target: Guanine nucleotide-binding protein G(i) subunit alpha-1 (Homo sapiens) (UniProt P63096); assay: qHTS Assay for Inhibitors of RGS12 GoLoco Motif Activity (Green Fluorophore) (AID 879);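 note: 0% = labeled peptide with Gαi1 and full inhibition = labeled peptide alone without protein; negative values mean loss of peptide binding seen as reduced polarization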
Guanine nucleotide-binding protein G(i) subunit alpha-1 (Homo sapiens), sequence (P63096 whole entry, looked up): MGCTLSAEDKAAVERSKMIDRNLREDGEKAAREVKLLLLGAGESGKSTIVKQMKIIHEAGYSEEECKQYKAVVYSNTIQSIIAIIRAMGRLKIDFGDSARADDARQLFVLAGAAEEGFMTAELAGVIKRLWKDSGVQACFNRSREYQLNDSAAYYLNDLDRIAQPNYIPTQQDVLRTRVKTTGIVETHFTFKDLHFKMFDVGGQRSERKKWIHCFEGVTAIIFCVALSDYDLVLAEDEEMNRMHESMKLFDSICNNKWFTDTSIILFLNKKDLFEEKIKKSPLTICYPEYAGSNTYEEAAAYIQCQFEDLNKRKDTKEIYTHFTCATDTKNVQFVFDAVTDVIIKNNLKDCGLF
Outline: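 Fluorescence polarization assay: 50 nM Gαi1 with 10 nM FITC-labeled RGS12 GoLoco peptide in 10 mM Tris pH 7.5, 150 mM NaCl, 0.1 mM GDP, 0.05% NP40, 10 min at room temperature with compound.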

[2] = target: Cytochrome P450 2C9 (Homo sapiens) (UniProt P11712); assay: qHTS Assay for Inhibitors and Substrates of Cytochrome P450 2C9 (AID 883); note: nearly all actives have a fitted effect of over 60% in size; note: potency is the fitted concentration of half-maximal effect; for activity change, negative = inhibition: % is set by controls: 0 for no effect and ±100 for the full control effect
Cytochrome P450 2C9 (Homo sapiens), sequence (P11712 whole entry, looked up): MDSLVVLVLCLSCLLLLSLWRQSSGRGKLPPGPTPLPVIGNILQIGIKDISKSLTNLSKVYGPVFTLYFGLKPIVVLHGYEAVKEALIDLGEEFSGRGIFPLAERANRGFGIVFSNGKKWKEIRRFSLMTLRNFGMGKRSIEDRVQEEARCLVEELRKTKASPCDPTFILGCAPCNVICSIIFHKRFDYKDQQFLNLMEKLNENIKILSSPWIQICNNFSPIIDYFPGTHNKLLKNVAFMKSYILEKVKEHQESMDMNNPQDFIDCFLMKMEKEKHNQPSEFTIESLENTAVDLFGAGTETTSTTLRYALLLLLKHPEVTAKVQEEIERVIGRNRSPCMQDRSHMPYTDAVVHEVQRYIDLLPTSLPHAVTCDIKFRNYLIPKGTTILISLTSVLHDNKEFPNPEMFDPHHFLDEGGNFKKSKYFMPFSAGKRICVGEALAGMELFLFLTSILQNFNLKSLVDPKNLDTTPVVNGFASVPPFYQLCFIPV
Outline: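 Turnover of Luciferin-H (100uM, KM) by 10nM human CYP2C9 was measured over 60 min at 37C with NADPH regeneration; inhibitors and some substrates reduce luminescence. Data normalized to sulphaphenazole 57uM.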

[3] = target: Cytochrome P450 3A4 (Homo sapiens) (UniProt P08684); assay: qHTS Assay for Activators of Cytochrome P450 3A4 (AID 885); note: nearly all actives have a fitted effect of over 65% in size
Cytochrome P450 3A4 (Homo sapiens), sequence (P08684 whole entry, looked up): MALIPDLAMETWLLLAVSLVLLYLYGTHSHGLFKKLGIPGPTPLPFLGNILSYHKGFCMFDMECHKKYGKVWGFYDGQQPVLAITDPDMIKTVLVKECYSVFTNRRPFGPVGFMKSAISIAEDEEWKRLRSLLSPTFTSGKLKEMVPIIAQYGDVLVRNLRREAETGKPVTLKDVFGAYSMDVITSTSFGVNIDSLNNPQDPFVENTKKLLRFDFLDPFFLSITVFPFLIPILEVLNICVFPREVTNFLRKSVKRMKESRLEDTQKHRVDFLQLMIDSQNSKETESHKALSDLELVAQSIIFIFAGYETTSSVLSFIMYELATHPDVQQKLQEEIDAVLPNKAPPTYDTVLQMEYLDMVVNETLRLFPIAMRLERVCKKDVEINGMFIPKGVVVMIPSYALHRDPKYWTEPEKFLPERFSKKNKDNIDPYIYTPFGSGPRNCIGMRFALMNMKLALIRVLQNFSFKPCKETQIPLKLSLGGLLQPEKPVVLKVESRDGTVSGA
Outline: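 Human CYP3A4 (20 nM) with Luciferin-PPXE at 25 uM (its KM) in 200 mM KPO4; 10 min compound preincubation, then NADPH regeneration and 60 min reaction at RT. Luciferin read by luminescence; normalized to 57 uM ketoconazole full inhibition.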

[4] = target: Cytochrome P450 2D6 (Homo sapiens) (UniProt P10635); assay: qHTS Assay for Inhibitors and Substrates of Cytochrome P450 2D6 (AID 891); note: nearly all actives have a fitted effect of over 60% in size; note: potency is the fitted concentration of half-maximal effect;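 for activity change, negative = inhibition: luciferin methyl ether substrate demethylated by CYP2D6 with NADPH regeneration; % is set by controls: 0 for no effect and ±100 for the full control effect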
Cytochrome P450 2D6 (Homo sapiens), sequence (P10635 whole entry, looked up): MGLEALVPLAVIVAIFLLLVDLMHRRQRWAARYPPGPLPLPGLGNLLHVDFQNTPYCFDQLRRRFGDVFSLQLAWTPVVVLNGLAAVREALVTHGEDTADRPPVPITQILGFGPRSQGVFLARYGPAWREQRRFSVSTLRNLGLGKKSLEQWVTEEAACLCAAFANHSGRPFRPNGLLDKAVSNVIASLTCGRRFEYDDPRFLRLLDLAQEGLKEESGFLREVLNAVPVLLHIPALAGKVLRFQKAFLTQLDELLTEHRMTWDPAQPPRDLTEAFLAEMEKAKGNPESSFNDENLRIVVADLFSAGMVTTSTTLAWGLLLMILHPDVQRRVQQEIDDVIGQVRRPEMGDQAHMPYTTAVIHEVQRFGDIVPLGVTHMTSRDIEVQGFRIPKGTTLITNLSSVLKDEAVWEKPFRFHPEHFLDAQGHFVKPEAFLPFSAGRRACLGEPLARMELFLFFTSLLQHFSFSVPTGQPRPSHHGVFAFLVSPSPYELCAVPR
Outline: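 Human CYP2D6 (5 nM) with 30 uM Luciferin-ME EGE (at Km) in 100 mM KPO4, compound preincubated 10 min, then NADPH regeneration system for 60 min at room temperature. Luciferin read by luminescence; normalized to 1.43 uM quinidine.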

[5] = target: Cytochrome P450 2C19 (Homo sapiens) (UniProt P33261); assay: qHTS Assay for Inhibitors and Substrates of Cytochrome P450 2C19 (AID 899); note: nearly all actives have a fitted effect of over 60% in size; note: potency is the fitted concentration of half-maximal effect
Cytochrome P450 2C19 (Homo sapiens), sequence (P33261 whole entry, looked up): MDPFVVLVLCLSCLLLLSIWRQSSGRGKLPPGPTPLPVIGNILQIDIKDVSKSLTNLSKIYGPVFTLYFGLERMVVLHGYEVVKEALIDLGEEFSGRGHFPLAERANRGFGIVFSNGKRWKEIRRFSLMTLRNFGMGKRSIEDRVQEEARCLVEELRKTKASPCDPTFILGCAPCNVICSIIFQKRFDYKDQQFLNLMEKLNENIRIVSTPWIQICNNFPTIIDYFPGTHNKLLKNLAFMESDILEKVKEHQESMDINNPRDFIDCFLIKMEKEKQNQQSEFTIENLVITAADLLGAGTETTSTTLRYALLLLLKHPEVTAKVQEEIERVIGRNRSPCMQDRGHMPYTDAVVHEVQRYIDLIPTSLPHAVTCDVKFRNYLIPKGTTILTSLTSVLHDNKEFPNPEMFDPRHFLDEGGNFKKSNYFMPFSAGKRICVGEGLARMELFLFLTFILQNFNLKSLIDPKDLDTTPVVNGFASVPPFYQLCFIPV
Outline: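 Reactions contain 5nM enzyme, 10uM Luciferin-H EGE (KM) and 50mM KPO4; compound preincubates 10 min at 37C, NADPH regeneration starts turnover for 60 min. Luminescence after detection reagent gives activity.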

[6] = qHTS Assay for Identification of Small Molecule Agonists for Thrombopoietin (TPO) Signaling Pathway (AID 917); note: potency is the fitted concentration of half-maximal effect
Outline: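 We measured Glycoprotein IIb promoter–luciferase output in IL-3-starved Ba/F3 murine cells expressing the human TPO receptor after 24 hrs at 37 C with compounds and 26 pM TPO.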

[7] = target: Muscarinic acetylcholine receptor M1 (Rattus norvegicus) (UniProt P08482); assay: qHTS Assay for Antagonists of Acetylcholine Muscarinic M1 Receptor: Measurement of IP-One Response (AID 944); note: nearly all actives have a fitted effect of over 75% in size
Muscarinic acetylcholine receptor M1 (Rattus norvegicus), sequence (P08482 whole entry, looked up): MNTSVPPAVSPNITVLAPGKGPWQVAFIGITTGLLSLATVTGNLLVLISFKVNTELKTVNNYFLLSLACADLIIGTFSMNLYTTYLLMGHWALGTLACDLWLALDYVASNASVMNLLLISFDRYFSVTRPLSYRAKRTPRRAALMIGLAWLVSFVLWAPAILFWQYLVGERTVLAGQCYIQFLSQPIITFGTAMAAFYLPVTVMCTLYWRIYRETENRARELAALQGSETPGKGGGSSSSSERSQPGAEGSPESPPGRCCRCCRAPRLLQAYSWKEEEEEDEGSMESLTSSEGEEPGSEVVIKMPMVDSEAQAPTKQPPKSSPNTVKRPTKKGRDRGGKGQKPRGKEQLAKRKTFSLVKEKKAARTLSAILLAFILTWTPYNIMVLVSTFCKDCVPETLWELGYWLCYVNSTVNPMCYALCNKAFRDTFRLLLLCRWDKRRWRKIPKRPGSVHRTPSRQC
Outline: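 M1-CHO (rat), 2000 cells/well, overnight recovery; cpd 10 min; carbachol EC80 (200 nM), 30 min, HEPES buffer + 50 mM LiCl pH 7.4; IP-One HTRF, Ex 337, Em 620/665 nm.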

[8] = Cellular Toxicity (caspase-3) H-4-II-E (AID 663); conditions: H-4-II-E rat hepatoma, scaled: DMSO 0%, 100 µM tamoxifen 100%; at 92.2 µM (top of the series);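 note: cells exposed to compound for 16 hr before readout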
Outline: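 Apoptosis induction is scored as increased luminescence from caspase 3/7 substrate cleavage in rat hepatoma H-4-II-E cells exposed to compound for 16 hr. Activity is scaled between DMSO and 100 uM tamoxifen.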

[9] = Cellular Toxicity (caspase-3) Hek293 (AID 664); conditions: HEK293 caspase-3 activation, DMSO = 0%, 100 µM tamoxifen = 100%; at 92.2 µM (top of the series);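 note: cells exposed to compound for 16 h at 37 °C before readout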
Outline: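 Cells plated, 5 hr at 37 °C; compounds added; 16 hr at 37 °C; Caspase-Glo 3/7 reagent, 20 min RT; luminescence read. Activation expressed relative to DMSO and 100 uM tamoxifen, AC50 by Hill model.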

[10] = Cellular Toxicity (caspase-3) N2a (AID 665); conditions: Potency: caspase-3 activation;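 note: compound exposure lasted 16 h at 37 °C before readout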
Outline: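 N2a cells, 1500/well, 5 h settle at 37 °C; cpd 16 h, 37 °C; Caspase-Glo 3/7, 1 h RT; luminescence. Norm: DMSO = 0, 10 uM staurosporine = 100%. AC50, Hill fit.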

[11] = Cellular Toxicity (caspase-3) NIH 3T3 (AID 666);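 note: caspase signal read after 16 h compound exposure; 0% = DMSO basal and 100% = 100 µM tamoxifen stimulation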
Outline: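 Luminescence from aminoluciferin released by caspase-3/7 cleavage of a peptide substrate served as read-out. Mouse fibroblast NIH 3T3 cells were exposed to compounds over a concentration range for 16 hours, and AC50 values came from standard Hill modelling.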

[12] = Cellular Toxicity (caspase-3) Renal Proximal Tubule (AID 667); conditions: Potency: caspase-3 activation;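 note: cells exposed to compound for 16 hours at 37 °C before detection; 0% = DMSO basal and 100% = 10 µM staurosporine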
Outline: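 In qHTS format, rat primary proximal tubule cells seeded at 1000 per well are exposed to compounds for 16 hours at 37 °C. An increase in Caspase-Glo 3/7 luminescence indicates caspase activation.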

[13] = target: Cytochrome P450 3A4 (Homo sapiens) (UniProt P08684); assay: qHTS Assay for Inhibitors and Substrates of Cytochrome P450 3A4 (AID 884); note: nearly all actives have a fitted effect of over 50% in size; note: potency is the fitted concentration of half-maximal effect; for activity change, negative = inhibition: % is set by controls: 0 for no effect and ±100 for the full control effect
Outline: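 20 nM human CYP3A4 with 25 uM Luciferin-PPXE (at KM) in 200 mM KPO4, preincubated 10 min with compound; NADPH regeneration started a 60 min RT reaction. Luciferin detected by luminescence, normalized to 57 uM ketoconazole as full inhibition.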

[14] = qHTS Assay for Identification of Small Molecule Antagonists for NFkB Signaling Pathway (AID 895; active = well fitted inhibition curve with a large enough effect in the signal ratio, with a control signal flat, not every such curve was filed as active; the % refers to the signal ratio; note: % is set by controls: 0 for no effect and ±100 for the full control effect)
Outline: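 Beta-lactamase reporter read-out (460 and 530 nm emission ratio, 405 nm excitation, 2 hrs substrate loading RT) after 5 hr stimulation with 10 pM TNF alpha in compound-treated NFkB-bla ME-180 cells in low-serum medium.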

[15] = Confirmation and Secondary Assay for Modulators of Hemoglobin Beta Chain Splicing at IVS2 654 locus (AID 910);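 note: HeLa cells stably carrying EGFP split by mutant beta-globin IVS2-654 intron; per-well total GFP intensity by laser scanning cytometry after 2-day treatment; % of control where 0% means no effect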
Outline: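 Readout: per-well total peak green fluorescence (488 nm ex, 500–520 nm em) from objects 5–250 µm, reflecting correct splicing of an EGFP-654 reporter. Compounds were applied for 2 days at 37 °C to overnight-plated HeLa EGFP-654 cells; controls were DMSO and 500 nM IVS2-654 PNA.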

[16] = Confirmation and Secondary Assay for Modulators of Hemoglobin Beta Chain Splicing at IVS2 705 locus (AID 930);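 note: HeLa cells stably expressing the EGFP-705 splicing reporter; GFP fluorescence per well restored by corrected splicing of the IVS2-705 intron in EGFP; % of control where 0% means no effect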
Outline: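 Fluorescence gain (488 nm laser, 500-520 nm PMT) reflects restored correct splicing of a mutant IVS2-705 intron inside EGFP in stably transfected HeLa cells after 2-day compound treatment.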

[17] = target: Muscarinic acetylcholine receptor M1 (Rattus norvegicus) (UniProt P08482); assay: qHTS Assay for Antagonists of Acetylcholine Muscarinic M1 Receptor: Kinetic Measurement of Intracellular Calcium Response (AID 943); note: nearly all actives have a fitted effect of over 75% in size; note: potency is the fitted concentration of half-maximal effect;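 for activity change, negative = inhibition: Fluo-4 calcium signal as peak divided by basal fluorescence over 4 min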
Outline: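 Rat M1-CHO cells, 2000/well, overnight → Fluo-4 no-wash dye with probenecid, 1 h 37C → compound 10 min, room temp → basal read 6 s → carbachol EC80 (100 nM) → 4 min kinetic read; peak/basal.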

Cc1ccc(O)c(N=Nc2ccccc2)n1
active: Potency [6] 79.4 nM
12.6 µM (active) and inactive: Potency [2]
3.98 µM (active) and inactive: Potency [4] | Potency [5]
inactive: outcome [1] | Potency [3] | Potency [7]

CN(C)c1ccc(N=NS(=O)(=O)O)cc1
inactive: caspase-3 activation [8] 11.8% | caspase-3 activation [9] -1.18% | Potency [10] | Potency [11] | Potency [12] | Potency [13]

O=C(O)/C=C\C(=O)O
inactive: caspase-3 activation [8] 0.648% | caspase-3 activation [9] -1.35% | Potency [10] | Potency [11] | Potency [12] | Potency [13]

O=C(O)c1cc(=O)c2c(Cl)cc(Cl)cc2[nH]1
inactive: outcome [1] | Potency [2] | Potency [13] | Potency [4] | Potency [14] | Potency [5] | outcome [15] | Potency [6] | outcome [16]

Nc1ccc([N+](=O)[O-])cc1O
inactive: caspase-3 activation [8] 2.85% | caspase-3 activation [9] -2.49% | Potency [10] | Potency [11] | Potency [12] | Potency [13]

NCCO
inactive: caspase-3 activation [8] -0.037% | caspase-3 activation [9] -4.95% | Potency [10] | Potency [11] | Potency [12] | Potency [13]

N#C/C(=C\c1ccc(O)c(O)c1)C(=O)c1ccc(O)c(O)c1
inactive: outcome [1] | Potency [3] | Potency [14] | Potency [17]

Brc1c(Br)c(Br)c2n[nH]nc2c1Br
active: Potency [13] 2510 nM
inactive: outcome [1] | Potency [3] | Potency [17] | Potency [7]

NC(N)=NC(=O)c1nc(Cl)c(N2CCCCCC2)nc1N
inactive: outcome [1] | Potency [13] | Potency [14] | outcome [15] | outcome [16] | Potency [7]
active: Potency [5] 5.01 µM

O=C(O)c1cc([N+](=O)[O-])ccc1NCCCc1ccccc1
inactive: outcome [1] | Potency [4] | Potency [5] | Potency [17] | Potency [7]
active: Potency [2] 7.94 µM and 501 nM

COc1ccccc1N1CCN(CCCCNS(=O)(=O)c2cccc3c(N(C)C)cccc23)CC1
inactive: outcome [1] | Potency [3]
active: Potency [13] 2510 nM | Potency [5] 0.501 µM | Potency [17] 11200 nM

CC(C)(C=O)Cc1cc(C(C)(C)C)c(O)c(C(C)(C)C)c1
inactive: outcome [1] | Potency [3] | Potency [5] | Potency [6] | Potency [17]

Ic1ccc(N2CCN(Cc3c[nH]c4ncccc34)CC2)cc1
inactive: outcome [1] | Potency [3]

N#C/C(=C\c1ccc(O)c(O)c1)C(=O)NCCCc1ccccc1
inactive: outcome [1] | Potency [3] | Potency [17]
active: Potency [13] 2510 nM

O=C(O)CC[C@@H](C(=O)O)N1C(=O)c2ccccc2C1=O
active: Potency [17] 25.1 nM
inactive: outcome [1] | Potency [13] | activity change, negative = inhibition [4] 21.6% [at 11.4 µM] | Potency [6] | Potency [7]
